Reference: PubChem BioAssay AID1159580 (chemical genetic matrix, 2015)
Out of some 5,500 compounds screened, about 2,000 (36%) were called active. Not shown: some 18% with an inconclusive outcome. No stated cut-off is given here; in the data, active means normalized growth mostly below about 0.91 (no sharp cut-off); inconclusive means no clear call, values can overlap the other calls; inactive means mostly above about 0.92. Some of the results follow.

Assay: chemical genetic growth profiling, strain panel (AID 1159580);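 further: tested at 20 µM; growth read once vehicle control cultures reached saturation at 30 °C; 1 = growth at the plate median or of vehicle wells; lower values mean less growth of the strain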
Conditions: growth OD

Measured: normalized growth

CC1CC2C3CC(F)C4=CC(=O)C=CC4(C)C3(F)C(O)CC2(C)C1(O)C(=O)CO (centres undefined)
inactive: S. cerevisiae deletion strains, locus YJR043C, strain POL32, hits give low values 1.08 | S. cerevisiae deletion strains, locus YJR075W, strain HOC1, hits give low values 1.02 | S. cerevisiae deletion strains, locus YKL009W, strain mrt4, hits give low values 1.01 | S. cerevisiae deletion strains, locus YKL068W, hits give low values 1.01 | S. cerevisiae deletion strains, locus YKL085W, strain MDH1 (second series), hits give low values 1.01 | S. cerevisiae deletion strains, locus YKL085W, strain MDH1, hits give low values 1.01 | S. cerevisiae deletion strains, locus YKL160W, strain elf1, hits give low values 0.984 | S. cerevisiae deletion strains, locus YKL190W, strain CNB1, hits give low values 1.02 | S. cerevisiae deletion strains, locus YKR001C, strain vps1, hits give low values 1.03 | S. cerevisiae deletion strains, locus YKR026C, strain gcn3, hits give low values 0.998 | S. cerevisiae deletion strains, locus YKR091W, strain srl3, hits give low values 1 | S. cerevisiae deletion strains, locus YLL001W, strain dnm1, hits give low values 0.984 | S. cerevisiae deletion strains, locus YLL026W, hits give low values 0.997 | S. cerevisiae deletion strains, locus YLL041C, strain sdh2, hits give low values 0.999 | S. cerevisiae deletion strains, locus YLR027C, strain aat2, hits give low values 0.997 | S. cerevisiae deletion strains, locus YLR039C, strain RIC1, hits give low values 1.08 | S. cerevisiae deletion strains, locus YLR058C, strain SHM2, hits give low values 1.02 | S. cerevisiae deletion strains, locus YLR102C, strain apc9, hits give low values 1.02 | S. cerevisiae deletion strains, locus YLR221C, strain rsa3, hits give low values 0.985 | S. cerevisiae deletion strains, locus YLR258W, strain gsy2, hits give low values 0.995 | S. cerevisiae deletion strains, locus YLR262C, strain YPT6 (second series), hits give low values 0.984 | S. cerevisiae deletion strains, locus YLR262C, strain YPT6, hits give low values 1.08 | S. cerevisiae deletion strains, locus YLR268W, strain sec22, hits give low values 1.02 | S. cerevisiae deletion strains, locus YLR320W, strain mms22, hits give low values 0.993 | S. cerevisiae deletion strains, locus YLR330W, strain CHS5, hits give low values 1.02 | S. cerevisiae deletion strains, locus YLR342W, strain FKS1 (second series), hits give low values 1.1 | S. cerevisiae deletion strains, locus YLR342W, strain FKS1, hits give low values 0.991 | S. cerevisiae deletion strains, locus YLR357W, strain rsc2, hits give low values 1.01 | S. cerevisiae deletion strains, locus YLR370C, strain arc18, hits give low values 1 | S. cerevisiae deletion strains, locus YLR371W, strain rom2, hits give low values 1.01 | S. cerevisiae deletion strains, locus YLR384C, strain iki3, hits give low values 0.986 | S. cerevisiae deletion strains, locus YLR418C, strain cdc73, hits give low values 1 | S. cerevisiae deletion strains, locus YML016C, strain PPZ1, hits give low values 1.02 | S. cerevisiae deletion strains, locus YML032C, strain rad52, hits give low values 1.05 | S. cerevisiae deletion strains, locus YML120C, strain ndi1, hits give low values 1 | S. cerevisiae deletion strains, locus YML124C, strain tub3, hits give low values 1.02 | S. cerevisiae deletion strains, locus YMR058W, strain fet3, hits give low values 1.01 | S. cerevisiae deletion strains, locus YMR078C, strain ctf18, hits give low values 1.02 | S. cerevisiae deletion strains, locus YMR125W, strain sto1, hits give low values 0.986 | S. cerevisiae deletion strains, locus YMR129W, hits give low values 1 | S. cerevisiae deletion strains, locus YMR205C, strain PFK2, hits give low values 0.984 | S. cerevisiae deletion strains, locus YMR223W, strain ubp8, hits give low values 1.04 | S. cerevisiae deletion strains, locus YMR231W, strain pep5, hits give low values 0.995 | S. cerevisiae deletion strains, locus YMR263W, strain SAP30, hits give low values 1.04 | S. cerevisiae deletion strains, locus YMR307W, strain GAS1, hits give low values 1.09 | S. cerevisiae deletion strains, locus YNL067W, strain RPL9B, hits give low values 1.03 | S. cerevisiae deletion strains, locus YNL071W, strain lat1, hits give low values 0.999 | S. cerevisiae deletion strains, locus YNL128W, strain TEP1, hits give low values 1.01 | S. cerevisiae deletion strains, locus YNL153C, strain GIM3, hits give low values 1.03 | S. cerevisiae deletion strains, locus YNL209W, strain ssb2, hits give low values 0.996 | S. cerevisiae deletion strains, locus YNL233W, strain BNI4, hits give low values 1.02 | S. cerevisiae deletion strains, locus YNL248C, strain rpa49, hits give low values 1.01 | S. cerevisiae deletion strains, locus YNL250W, strain rad50, hits give low values 1.04 | S. cerevisiae deletion strains, locus YNL271C, strain bni1, hits give low values 1.03 | S. cerevisiae deletion strains, locus YNL298W, strain CLA4, hits give low values 1.03 | S. cerevisiae deletion strains, locus YNL307C, strain MCK1, hits give low values 1.05 | S. cerevisiae deletion strains, locus YNL322C, strain KRE1 (second series), hits give low values 0.974 | S. cerevisiae deletion strains, locus YNL322C, strain KRE1, hits give low values 1.02 | S. cerevisiae deletion strains, locus YNR049C, strain mso1, hits give low values 0.992 | S. cerevisiae deletion strains, locus YNR052C, strain pop2, hits give low values 1.03 | S. cerevisiae deletion strains, locus YOL006C, strain TOP1, hits give low values 1.06 | S. cerevisiae deletion strains, locus YOL012C, strain htz1 0.779 | S. cerevisiae deletion strains, locus YOL147C, strain pex11, hits give low values 1.02 | S. cerevisiae deletion strains, locus YOR001W, strain rrp6, hits give low values 1.03 | S. cerevisiae deletion strains, locus YOR061W, strain CKA2, hits give low values 1.02 | S. cerevisiae deletion strains, locus YOR069W, strain VPS5, hits give low values 1.01 | S. cerevisiae deletion strains, locus YOR070C, strain gyp1, hits give low values 1 | S. cerevisiae deletion strains, locus YOR080W, strain dia2, hits give low values 0.995 | S. cerevisiae deletion strains, locus YOR083W, strain WHI5, hits give low values 0.965 | S. cerevisiae deletion strains, locus YOR106W, strain vam3, hits give low values 0.97 | S. cerevisiae deletion strains, locus YOR136W, strain idh2, hits give low values 1.03 | S. cerevisiae deletion strains, locus YOR144C, strain elg1, hits give low values 1.02 | S. cerevisiae deletion strains, locus YOR184W, strain ser1, hits give low values 1.08 | S. cerevisiae deletion strains, locus YOR265W, strain rbl2, hits give low values 1.01 | S. cerevisiae deletion strains, locus YOR270C, strain vph1, hits give low values 0.928 | S. cerevisiae deletion strains, locus YOR290C, strain snf2, hits give low values 0.988 | S. cerevisiae deletion strains, locus YOR316C, strain cot1, hits give low values 1.03 | S. cerevisiae deletion strains, locus YPL051W, strain arl3, hits give low values 0.989 | S. cerevisiae deletion strains, locus YPL055C, strain LGE1, hits give low values 1.09 | S. cerevisiae deletion strains, locus YPL078C, strain atp4, hits give low values 1.03 | S. cerevisiae deletion strains, locus YPL106C, strain sse1, hits give low values 0.957 | S. cerevisiae deletion strains, locus YPL240C, strain hsp82, hits give low values 1 | S. cerevisiae deletion strains, locus YPL241C, strain CIN2, hits give low values 1.02 | S. cerevisiae deletion strains, locus YPR119W, strain clb2, hits give low values 1.01 | S. cerevisiae deletion strains, locus YPR141C, strain kar3, hits give low values 1.02 | S. cerevisiae deletion strains, locus YPR163C, strain tif3, hits give low values 1.04 | S. cerevisiae deletion strains, locus YPR167C, strain met16, hits give low values 1.01 | S. cerevisiae deletion strains, strain wtn01, hits give low values 1.02 | S. cerevisiae strains, strain wild type, hits give low values 1.03
